Screens as filed in PubChem BioAssay.
Most compounds without a hit are left out; they make up all but 1% or so of the library.
TR SRC2 fluor cs: Total Fluorescence Counterscreen for Inhibitors of the Interaction of Thyroid Hormone Receptor and Steroid Receptor Coregulator 2; TRb/SRC2 Texas Red total fluorescence interference; Potency, µM (highest dose often 106 µM); hit rate 0.29% among 280,000; active = well fitted curve in either direction with a large enough effect; inconclusive = small, poorly fitted or top-dose-only effect
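Human TRb ligand-binding domain at 0.6 uM with 20 nM Texas Red SRC2 peptide in Tris buffer containing 1 uM T3 and 5% DMSO, incubated with compound 5 h at ambient temperature. Total fluorescence (555/632 nm) calculated as parallel + 2 × perpendicular.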
TSHR antagonist: Antagonists of the Thyroid Stimulating Hormone Receptor: HTS campaign. TSHR-expressing cells, TSH-stimulated cAMP HTRF, 2 h; stronger effect = lower value. hit rate 0.2% among 330,000. Thyrotropin receptor (Homo sapiens), P16473. activity change, negative = inhibition, % at 11.5 µM. AID 504810, 2011;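 active = activity change below a set negative limit, meaning inhibition stronger than a set level, cut at about -70% in these data; inconclusive = activity change between two set negative limits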
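Antagonism was scored as loss of TSH-driven cAMP in TSHR cells, stimulated with 4nM TSH (EC80) for 2 hours at 37 deg C and detected by homogeneous HTRF competition immunoassay.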
TRb SRC2 PPI: qHTS for Inhibitors of the Interaction of Thyroid Hormone Receptor and Steroid Receptor Coregulator 2; Potency, µM (titrated, usually from 106 µM), actives largely listed as inhibitors; AID 1469, 2008; Thyroid hormone receptor beta (Homo sapiens), P10828; hit rate 0.065% among 280,000; TRbeta-SRC2 peptide binding, fluorescence polarization; receptor liganded with 1 µM T3; also: nearly all actives have a fitted effect of over 50% in size
Target sequence (P10828 whole entry, looked up): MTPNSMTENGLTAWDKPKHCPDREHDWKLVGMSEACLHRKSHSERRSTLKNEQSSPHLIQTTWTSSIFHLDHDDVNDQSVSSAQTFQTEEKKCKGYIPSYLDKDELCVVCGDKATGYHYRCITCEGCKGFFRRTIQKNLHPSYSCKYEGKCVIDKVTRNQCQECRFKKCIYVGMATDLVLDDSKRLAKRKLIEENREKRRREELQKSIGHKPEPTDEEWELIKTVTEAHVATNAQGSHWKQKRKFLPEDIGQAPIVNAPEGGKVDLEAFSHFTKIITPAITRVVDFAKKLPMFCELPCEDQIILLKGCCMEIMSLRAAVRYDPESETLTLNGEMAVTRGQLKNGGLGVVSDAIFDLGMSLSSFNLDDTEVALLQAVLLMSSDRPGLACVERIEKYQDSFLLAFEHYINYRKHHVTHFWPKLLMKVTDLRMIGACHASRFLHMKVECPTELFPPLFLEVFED
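TRb LBD 0.6 uM + Texas Red SRC2 peptide 20 nM, 1 uM T3, Tris buffer w/ 5% DMSO; compound pinned, 5 h RT; FP read ex 555/em 632; normalized to unbound and bound controls.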
NPSR antag: qHTS Assay for Antagonists of the Neuropeptide S Receptor: cAMP Signal Transduction; Q6W5P4; CHO-NPSR cells, cAMP TR-FRET, antagonist mode; Potency, µM (titrated, usually from 38.3 µM), usual class: inhibitors; hit rate 1% among 220,000; also: nearly all actives have a fitted effect of over 50% in size
Coupling enz: qHTS Assay for Inhibitors of Fructose-1,6-bisphosphate Aldolase from Giardia Lamblia: Coupling assay counterscreen | hit rate 0.67% among 290,000 | coupling enzyme system counterscreen, AmpLite Red fluorescence | activity change, negative = inhibition, % at 58.2 µM, hits read low; in the data active = activity change below about -30%
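Fluorescence at 525 nm excitation and 598 nm emission measured inhibition of the coupled detection system without aldolase. Compounds (at 57.5 uM final) were preincubated 10 min at room temperature with coupling enzyme reagent before a 20 min substrate/AmpLite Red step.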
TCR activator: Activators of T cell receptors: qHTS campaign; primary human leukocytes, anti-CD3, IL-2 HTRF, 48 h; Potency, µM (series often up to 9.22 µM), usual class: activators; 330,000 tested, under 10 active
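Human primary leukocytes + a-CD3 beads + cpd, 48 hr; IL-2 in supernatant by HTRF (ex 320nm / em 665nm). No co-stimulatory signal supplied.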
Hits are given with their value; n = inactive; u = inconclusive; x = not tested or not shown; [ ] = another dose, or the depositor's remark. Unless noted, calls follow the shape of the dose curve; as a rule, active = well fitted curve in the direction sought with a large enough effect; inconclusive = small, poorly fitted or top-dose-only effect, or another doubt; inactive = no such curve, though single readings can be large; an effect the other way counts as inactive or inconclusive.

SMILES	TR SRC2 fluor cs	TSHR antagonist	TRb SRC2 PPI	NPSR antag	Coupling enz	TCR activator
O=c1c(-c2ccccc2)coc2cc(O)cc(O)c12	n	x	n	x	-35	x
NC1=NC[C@@H](Cc2ccc(O)cc2)N1CCc1cc(C(F)(F)F)cc(C(F)(F)F)c1	n	n	n	n	n	n
CCN(CC)c1ccc(NC2=C(Cl)C(=O)c3ccccc3C2=O)cc1	n	-92.8	28.2µM	12.6µM	-38.4	n
CCOc1ccc2nc(N3CCCC(C(=O)NCCc4ccc(SC)cc4)C3)sc2c1 (configuration not stated)	40µM[quencher]	x	n	x	x	x
CC(C)c1ccc(C2C(C#N)=C(N)N3C(=C2C#N)Sc2ccccc23)cc1 (configuration not stated)	n	n	n	7.9µM	x	x
CCOc1ccccc1NC(=O)Cn1nnc2sc3c(c2c1=O)CCC(C(C)(C)C)C3 (configuration not stated)	n	x	n	x	x	x
O=C(CSc1ncc(S(=O)(=O)c2ccc(Cl)cc2)c(=O)[nH]1)Nc1ccc2c(c1)OCCO2	u	x	n	x	x	x
COCCCNC(=O)c1oc2c(c1C)-c1nn(Cc3ccccc3Cl)cc1CC2	n	x	n	x	x	x
O=C(Nc1ccccc1C(=O)N1CCN(c2cccc(Cl)c2)CC1)C1=CSCCO1	x	-132.3	x	x	n	n
CCCCCc1ccc(OCCOCCn2c[n+](C)c3ccccc32)c(CCCCC)c1	n	n	n	n	n	n
O=C(O)C(c1ccc(Cl)cc1)c1ccc(Cl)cc1	n	x	n	x	x	x
Cn1cccc1C1C(C#N)=C(N)OC2=C1C(=O)CCC2 (configuration not stated)	n	n	n	n	-34	n
COc1cc(/C=N/NC(=O)c2cc(-c3ccco3)nc3ccccc23)cc(OC)c1O	n	n	n	n	n	n
NC(=O)NC(CC(=O)NCCc1ccc(S(N)(=O)=O)cc1)c1ccc(Cl)cc1 (configuration not stated)	n	n	n	n	n	n
Cc1cc(C)c(S(=O)(=O)/N=C2\C=C(Nc3ccc(C(=O)O)cc3)C(=O)c3ccccc32)c(C)c1	x	n	x	x	-42	n
Cc1c(C(=O)O)oc2c1/C(=N\O)CCC2	n	n	n	n	n	n
CCCNC(=O)c1ccc2c(c1)nc1n2CCCCC1	n	x	n	x	x	x
CC(=O)Nc1ccc(NC(=O)CCc2nc3cccnc3n2Cc2cccs2)cc1	n	x	n	x	x	x
O=C(C#Cc1cccc([N+](=O)[O-])c1)c1ccccc1	n	n	n	3.2µM	n	x
CCCC(=Nc1ccc(N)cc1)C1=C(O)C(C(=O)OC)C(C)(C)CC1=O (configuration not stated)	45µM[fluorescent]	n	35µM	n	-41	x
COc1ccc(/C=C(\C#N)C(=O)N2COCC2(C)C)cc1	x	-75	x	x	n	n
CCN(CC)CCSc1c(C(C)C)cnc2c1c(=O)n(C)c(=O)n2C	n	x	n	x	x	x
Cc1c2oc3c(C)ccc(C(=O)N[C@@H]4C(=O)N[C@H](C(C)C)C(=O)N5CCC[C@H]5C(=O)N(C)CC(=O)N(C)[C@@H](C(C)C)C(=O)O[C@@H]4C)c3nc-2c(C(=O)N[C@@H]2C(=O)N[C@H](C(C)C)C(=O)N3CCC[C@H]3C(=O)N(C)CC(=O)N(C)[C@@H](C(C)C)C(=O)O[C@@H]2C)c(N)c1=O	n	x	n	x	-36	x
O=C1c2ccccc2C(=O)N1/N=C/c1ccc(O)c(O)c1O	u	n	n	n	-67.6	n
Cc1ccc(CNC(=O)CCCn2c(=O)c3ccccc3n(Cc3ccccc3Cl)c2=O)cc1	n	x	n	x	x	x
SMILES	TR SRC2 fluor cs	TSHR antagonist	TRb SRC2 PPI	NPSR antag	Coupling enz	TCR activator
COc1ccccc1N1CCN(C(=O)CCC(=O)N2CCN(c3ccc(F)cc3)CC2)CC1	x	-124	x	x	n	n
Cc1ccc(S(=O)(=O)N2[C@@H](c3ccccc3)C(C(=O)O)=CC[C@H]2c2ccc(Cl)c(Cl)c2)cc1	x	n	x	x	x	n
CCCC(=NC(C)CC)C1=C(O)CC(c2ccccc2)CC1=O (configuration not stated)	x	-88	x	x	n	n
COc1ccc(/C=N/NC(=O)c2nn(-c3ccccc3)c(=O)c3c(N)scc23)cc1	n	n	n	n	-59	n
CC(=O)c1cccc(NC(=O)c2ccc3c(c2)CCCC3)c1	x	-131	x	x	n	n
Nc1ccc2oc(CCc3ccccc3)nc2c1	n	n	n	n	-35	n
Cc1ccc(N=N/C(=C\O)C(=O)c2ccc(Cl)cc2)cc1	n	n	n	7.9µM	n	n
Fc1ccc(-c2noc3ncnc(N4CCCCC4)c23)cc1	89µM[quencher]	x	n	x	x	x
CCOC(=O)c1cc(-c2ccc(OC)c(S(=O)(=O)N3CCN(c4ccccc4)CC3)c2)on1	n	x	n	x	x	x
CCCCCCCCC[n+]1cccc2c3ccccc3ccc21	n	n	n	u	n	n
Cc1ccc(NC(=O)Cn2nnc(C(=O)NCCc3ccccc3)c2N)c(C)c1	x	-107	x	x	n	n
O=C(/C(=C/c1ccc(Cl)cc1)c1nc2ccccc2[nH]1)c1cccs1	n	n	n	2µM	n	n
O=C(Cn1c(=O)c(C(F)(F)F)nc2ccccc21)Nc1cccc(Br)c1	n	x	n	x	x	x
C/C=C1/C(=O)C[C@@H]2[C@H]3CCC4=CC(=O)CC[C@]4(C)[C@@H]3CC[C@]12C	n	x	n	x	x	x
O=C(COc1ccccc1Cl)N(Cc1ccco1)Cc1ccco1	n	x	n	x	x	x
N#C/C(=C\c1ccc(-c2cc(Cl)ccc2Cl)o1)C(=O)Nc1cccc2ncccc12	x	n	x	x	x	x
CCN(CC)CCNC(=O)c1ccc2c(c1NCCO)C(=O)c1ccccc1C2=O	n	n	n	u	-31.3	n
O=c1oc2ccccc2cc1-c1nc2c(s1)CCc1ccccc1-2	n	n	n	n	-81	n
CCCC(=O)Nc1nnc(CCc2ccccc2)s1	x	-89	x	x	n	x
Cn1c(NC(=O)c2ccc(C(C)(C)C)cc2)cc(=O)n(C)c1=O	n	n	n	n	n	n
Fc1ccc2c(c1)-c1nc(-c3ccccc3)cc(-c3ccccc3)c1CO2	n	x	n	x	x	x
